The source of these data is PubChem BioAssay (NCI).

Test systems include NCI-H23 lung; NCI-H226 lung; NCI-H322M lung; HOP-62 NSCLC; NCI-H460 lung; HOP-92 NSCLC; NCI-H522 lung; A549/ATCC NSCLC; 786-0 renal; COLO 205 colon.
What all share (assay): NCI-60 one-dose screen, 48 h (100 = growth as untreated, 0 = no growth, -100 = all killed)
Common to all, as to settings: 10 µM unless noted

Compounds without any hit were thinned out: in the full panel of roughly 83,000, 20% have a hit.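 Single-dose data. Exposure time 48 hours. Values below 10 considered active.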 Unmarked numbers belong to inactive results. Calls of active or inactive are those of the source.

Take `Oc1ccccc1/C=N/NC(=S)NC1CC2C=CC1C2` (stereo not given): the growth was 56.3% in the experiment on NCI-H23 lung; 107% in the experiment on NCI-H226 lung; 83.1% with NCI-H322M lung; 85.6% in the experiment on HOP-62 NSCLC; 16.6% in the experiment with NCI-H460 lung; 82.4% with HOP-92 NSCLC. The growth was 60.3% in the experiment with NCI-H522 lung, 69.9% in the experiment with A549/ATCC NSCLC, 83.4% in the experiment on 786-0 renal and 108% with COLO 205 colon.
As to `COc1cc(/C=C/C(=O)c2ccc(Nc3ncnc4cc(OC)c(OC)cc34)cc2)cc(OC)c1`, the growth is 94.7% in the experiment on NCI-H23 lung; 113% with NCI-H226 lung; 105% in the experiment on NCI-H322M lung; 116% with HOP-62 NSCLC; 109% in the experiment on NCI-H460 lung; 76.4% with HOP-92 NSCLC. The growth in the experiment with NCI-H522 lung is 92.4%; with A549/ATCC NSCLC, 84.9%; with 786-0 renal, 92.3%; with COLO 205 colon it was 117%.
On to `O=C1C(Cl)=C(Nc2ccccn2)C(=O)c2ccccc21`, for which the growth was 40.5% with NCI-H23 lung; 94.1% in the experiment with NCI-H226 lung; 115% with NCI-H322M lung; 46.9% in the experiment with HOP-62 NSCLC; 62.6% with NCI-H460 lung; 102% in the experiment with HOP-92 NSCLC. Besides, the growth in the experiment on NCI-H522 lung was 58.3%; in the experiment with A549/ATCC NSCLC, 104%; with 786-0 renal, 111%; with COLO 205 colon, 97.6%.
In the case of `Cc1ccc(Cc2c(C=O)nc(N)[nH]c2=O)c2ccccc12`, the growth is 97.7% in the experiment with NCI-H23 lung; 98.6% in the experiment with NCI-H226 lung; 119% with NCI-H322M lung; 96.2% in the experiment on HOP-62 NSCLC; 109% with NCI-H460 lung; 91.9% in the experiment with HOP-92 NSCLC. For the same compound, the growth with NCI-H522 lung was 118%; in the experiment on A549/ATCC NSCLC, 86.6%; with 786-0 renal, 89.8%; in the experiment with COLO 205 colon, 95.5%.
On to `Cc1cc(N/N=C/c2nc(-c3ccccc3)oc2C)c2cc(Cl)ccc2n1`, for which the growth in the experiment with NCI-H23 lung was -19.6% (active); in the experiment with NCI-H226 lung, 81.4%; in the experiment with NCI-H322M lung, -54.8% (active); in the experiment on HOP-62 NSCLC it was 10.5%; with NCI-H460 lung, -78.3% (active); in the experiment with HOP-92 NSCLC, -61.9% (active). Further, the growth was -59.4% (active) with NCI-H522 lung, -76.8% (active) in the experiment with A549/ATCC NSCLC, -83.1% (active) with 786-0 renal and -71.9% (active) in the experiment on COLO 205 colon.
As to `CC(C)(C)n1cc(-c2ccnc(NCCCNS(=O)(=O)c3cccc(F)c3)c2)c(-c2cccc(O)c2)n1`, the growth with NCI-H23 lung was 66.5%; in the experiment on NCI-H226 lung it was 60.9%; in the experiment on NCI-H322M lung it was 58.6%; in the experiment with HOP-62 NSCLC, 73.8%; in the experiment with NCI-H460 lung it was 19.6%; in the experiment with HOP-92 NSCLC, 79.5%. The growth in the experiment on NCI-H522 lung was 47.6%; with A549/ATCC NSCLC, 42.5%; in the experiment with 786-0 renal it was 29.5%; with COLO 205 colon, 8.99% (active).
In the case of `O=C(/C=C/c1ccccc1)c1cccc(O)c1`, the growth is 96.7% in the experiment with NCI-H23 lung; 109% in the experiment with NCI-H226 lung; 113% in the experiment with NCI-H322M lung; 103% in the experiment with HOP-62 NSCLC; 110% in the experiment on NCI-H460 lung; 82.8% in the experiment with HOP-92 NSCLC. The growth with NCI-H522 lung is 116%; in the experiment with A549/ATCC NSCLC, 86%; in the experiment on 786-0 renal, 94.2%; in the experiment with COLO 205 colon it was 107%.
Consider `CN1CCN(Cc2ccc(NC(=O)c3cncc(C#Cc4cnc(N)c5ccncc45)c3)cc2C(F)(F)F)CC1`, for which the growth was 15.4% in the experiment with NCI-H23 lung; -12.8% (active) in the experiment with NCI-H226 lung; 20.4% with NCI-H322M lung; 9.44% (active) in the experiment on HOP-62 NSCLC; 8.86% (active) in the experiment on NCI-H460 lung; -22.5% (active) in the experiment on HOP-92 NSCLC. Further, the growth with NCI-H522 lung is 24.4%; in the experiment on A549/ATCC NSCLC, 26.4%; in the experiment with 786-0 renal it was 35.3%; with COLO 205 colon, -16.1% (active).
`O=C(c1c[nH]c(=O)c(-c2ccccc2)c1)c1ccccc1O`: the growth with NCI-H23 lung is 91.7%; in the experiment on NCI-H226 lung it was 88.7%; with NCI-H322M lung, 82.7%; in the experiment on HOP-62 NSCLC it was 86.3%; in the experiment with NCI-H460 lung, 96.1%; with HOP-92 NSCLC it was 70.2%. The growth in the experiment on NCI-H522 lung is 87.2%; in the experiment with A549/ATCC NSCLC, 93.5%; in the experiment with 786-0 renal, 88.2%; in the experiment with COLO 205 colon it was 98.1%.
As for `COc1ccc(-c2ccc(-c3ccc(C(=N)N)cn3)s2)cc1OC`, the growth with NCI-H23 lung is 94%; with NCI-H226 lung it was 96.3%; with NCI-H322M lung, 97.7%; with HOP-62 NSCLC, 91.4%; in the experiment with NCI-H460 lung, 99.5%; in the experiment on HOP-92 NSCLC, 69.3%. Moreover, the growth with NCI-H522 lung was 100%; in the experiment on A549/ATCC NSCLC, 100%; in the experiment with 786-0 renal, 100%; in the experiment on COLO 205 colon, 103%.
As to `O=C(Nc1cccc(-n2cc(-c3ccncc3)c(-c3ccc(Cl)c(O)c3)n2)c1)Nc1cc(C(F)(F)F)cc(C(F)(F)F)c1`, the growth in the experiment on NCI-H23 lung is -7.93% (active); in the experiment with NCI-H226 lung, 1.17% (active); in the experiment with NCI-H322M lung it was 5.11% (active); in the experiment on HOP-62 NSCLC, -86.1% (active); in the experiment with NCI-H460 lung, -55.7% (active); with HOP-92 NSCLC, -45.8% (active). The growth in the experiment on NCI-H522 lung is -50.1% (active); in the experiment on A549/ATCC NSCLC, -32.4% (active); in the experiment on 786-0 renal it was -46.8% (active); with COLO 205 colon, -97.3% (active).
Turning to `O=C1Nc2ccc(Cl)cc2C12Nc1cc(Cl)ccc1S2` (stereo not given), the growth with NCI-H23 lung is 69.1%; in the experiment on NCI-H226 lung, 105%; with NCI-H322M lung, 100%; with HOP-62 NSCLC, 103%; with NCI-H460 lung, 62.7%; in the experiment with HOP-92 NSCLC, 77.2%. Moreover, the growth with NCI-H522 lung is 47.1%; in the experiment with A549/ATCC NSCLC, 72.9%; in the experiment with 786-0 renal, 89.4%; with COLO 205 colon, 101%.
In the case of `COc1ccc(-n2c(=S)sc3c(Cl)nc(C)nc32)c(OC)c1`, the growth was 31.8% in the experiment with NCI-H23 lung; 100% in the experiment on NCI-H226 lung; 61.9% in the experiment with NCI-H322M lung; 90% in the experiment with HOP-62 NSCLC; 3.2% (active) in the experiment on NCI-H460 lung; 54.2% in the experiment with HOP-92 NSCLC. Further, the growth with NCI-H522 lung was 20.8%; in the experiment with A549/ATCC NSCLC, 91.3%; with 786-0 renal it was 75.3%; with COLO 205 colon, 61.1%.
With `COc1cc(NCCCCCN)c2ncccc2c1`, the growth with NCI-H23 lung was 100%; in the experiment on NCI-H226 lung it was 112%; in the experiment on NCI-H322M lung it was 122%; in the experiment with HOP-62 NSCLC, 102%; in the experiment on NCI-H460 lung it was 117%; in the experiment with HOP-92 NSCLC, 117%. The growth in the experiment on NCI-H522 lung is 137%; in the experiment on A549/ATCC NSCLC it was 105%; in the experiment with 786-0 renal, 119%; with COLO 205 colon, 119%.
